Experimental findings from PMC7862700, “An all-to-all approach to the identification of sequence-specific readers for epigenetic DNA modifications on cytosine” are described below.

Common to all, as to experiment: DAPPL (digital affinity profiling via proximity ligation, sequencing); 10 mM Tris-HCl pH 7.5, 50 mM NaCl, 1 mM DTT, 4% glycerol, room temperature, 30 min; GST-TFs on glutathione beads, 16-mer random dsDNA library, 0.1% formaldehyde crosslink after washing; high values mean tight binding
For experiment [1], the target named is T1, FEV (Homo sapiens, UniProt Q99581 1-238).
T1 sequence: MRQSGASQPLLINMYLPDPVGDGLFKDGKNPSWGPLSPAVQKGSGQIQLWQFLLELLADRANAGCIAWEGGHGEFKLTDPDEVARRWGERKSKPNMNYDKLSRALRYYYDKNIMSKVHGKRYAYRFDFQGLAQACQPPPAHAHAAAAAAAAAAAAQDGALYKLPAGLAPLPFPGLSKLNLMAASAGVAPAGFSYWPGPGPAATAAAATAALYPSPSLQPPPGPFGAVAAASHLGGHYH
To be noted: protein: recombinant; tags: N-terminal GST; dsDNA, one strand shown. Summed up: (§1)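 Each value of binding signal is a hexamer's read frequency for a factor divided by the same hexamer's frequency in the tag-only sample. Barcoded, bead-captured GST fusions of human transcription factors made in yeast were pooled with that sample and incubated with 200 nmole of a random double-stranded 16-mer DNA library in Tris/NaCl/DTT/glycerol buffer at room temperature for 30 min. Washing, 0.1% formaldehyde crosslinking, proximity ligation, PCR and Illumina NextSeq500 sequencing followed.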

Experiment [2] has as its target ETV5 (Homo sapiens, UniProt P41161 1-510). To be noted: protein: recombinant; tags: N-terminal GST; dsDNA, one strand shown. The essentials:
as §1

For experiment [3], the target named is HSF1 (Homo sapiens, UniProt Q00613 1-529). To be noted: protein: recombinant; tags: N-terminal GST; chain copies: 3; dsDNA, one strand shown. Summed up: as §1
The target of experiment [4] is T2, SPIC (Homo sapiens, UniProt Q8N5J4 1-248).
T2 sequence: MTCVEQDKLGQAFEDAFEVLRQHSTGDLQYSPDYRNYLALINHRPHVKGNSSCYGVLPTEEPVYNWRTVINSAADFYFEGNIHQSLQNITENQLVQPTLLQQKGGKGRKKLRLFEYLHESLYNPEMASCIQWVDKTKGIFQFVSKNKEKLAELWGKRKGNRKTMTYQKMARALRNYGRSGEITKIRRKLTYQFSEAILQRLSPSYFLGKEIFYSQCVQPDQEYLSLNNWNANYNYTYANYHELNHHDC
To be noted: protein: recombinant; tags: N-terminal GST; dsDNA, one strand shown. Summed up: as §1

Experiment [5] has as its target ELF4 (Homo sapiens, UniProt Q99607 1-663). To be noted: protein: recombinant; tags: N-terminal GST; dsDNA, one strand shown. The essentials:
as §1

Experiment [6] deals with T3, ELK4 (Homo sapiens, UniProt P28324-2 1-405).
T3 sequence: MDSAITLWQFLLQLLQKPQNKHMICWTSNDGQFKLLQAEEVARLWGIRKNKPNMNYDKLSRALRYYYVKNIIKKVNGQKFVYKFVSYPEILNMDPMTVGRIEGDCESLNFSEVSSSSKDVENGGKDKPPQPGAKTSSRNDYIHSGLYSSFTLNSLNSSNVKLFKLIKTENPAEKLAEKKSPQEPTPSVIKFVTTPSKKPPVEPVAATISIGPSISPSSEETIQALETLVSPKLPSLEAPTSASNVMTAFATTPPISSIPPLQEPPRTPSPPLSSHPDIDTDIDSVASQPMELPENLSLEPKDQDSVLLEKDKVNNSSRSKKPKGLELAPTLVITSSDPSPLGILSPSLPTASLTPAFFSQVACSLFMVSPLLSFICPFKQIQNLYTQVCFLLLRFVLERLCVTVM
To be noted: protein: recombinant; tags: N-terminal GST; dsDNA, one strand shown. The essentials:
as §1

For experiment [7], the target named is T4, ETV2 (Homo sapiens, UniProt O00321 1-342).
T4 sequence: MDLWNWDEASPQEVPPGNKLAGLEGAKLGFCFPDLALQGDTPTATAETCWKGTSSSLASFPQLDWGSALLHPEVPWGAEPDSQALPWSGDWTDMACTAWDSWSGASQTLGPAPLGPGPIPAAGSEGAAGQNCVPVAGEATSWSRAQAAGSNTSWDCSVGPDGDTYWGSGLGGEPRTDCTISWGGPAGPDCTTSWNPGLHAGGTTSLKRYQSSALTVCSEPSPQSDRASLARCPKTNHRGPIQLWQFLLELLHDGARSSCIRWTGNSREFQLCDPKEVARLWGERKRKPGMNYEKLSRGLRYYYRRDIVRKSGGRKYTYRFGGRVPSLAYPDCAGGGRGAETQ
To be noted: protein: recombinant; tags: N-terminal GST; dsDNA, one strand shown. Summed up:
as §1

For experiment [8], the target named is T5, ELF3 (Homo sapiens, UniProt P78545 1-371).
T5 sequence: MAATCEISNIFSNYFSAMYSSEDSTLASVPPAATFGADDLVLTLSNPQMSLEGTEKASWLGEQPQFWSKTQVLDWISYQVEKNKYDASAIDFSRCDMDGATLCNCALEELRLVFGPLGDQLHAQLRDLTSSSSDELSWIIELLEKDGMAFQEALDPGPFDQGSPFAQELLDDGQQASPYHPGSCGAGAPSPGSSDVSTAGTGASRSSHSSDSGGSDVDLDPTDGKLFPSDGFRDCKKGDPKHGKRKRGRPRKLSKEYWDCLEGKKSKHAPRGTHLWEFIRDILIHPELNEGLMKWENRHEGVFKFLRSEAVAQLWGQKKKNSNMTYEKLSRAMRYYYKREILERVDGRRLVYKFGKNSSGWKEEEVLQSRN
To be noted: protein: recombinant; tags: N-terminal GST; dsDNA, one strand shown. The essentials: as §1

Experiment [9] concerns the target CRX (Homo sapiens, UniProt O43186 1-299). To be noted: protein: recombinant; tags: N-terminal GST; dsDNA, one strand shown. Summed up: as §1
Experiment [10] concerns the target ETV1 (Homo sapiens, UniProt P50549 1-477). To be noted: protein: recombinant; tags: N-terminal GST; dsDNA, one strand shown. The essentials: as §1
In experiment [11] the target is T6, ERF (Homo sapiens, UniProt P50548 1-548).
T6 sequence: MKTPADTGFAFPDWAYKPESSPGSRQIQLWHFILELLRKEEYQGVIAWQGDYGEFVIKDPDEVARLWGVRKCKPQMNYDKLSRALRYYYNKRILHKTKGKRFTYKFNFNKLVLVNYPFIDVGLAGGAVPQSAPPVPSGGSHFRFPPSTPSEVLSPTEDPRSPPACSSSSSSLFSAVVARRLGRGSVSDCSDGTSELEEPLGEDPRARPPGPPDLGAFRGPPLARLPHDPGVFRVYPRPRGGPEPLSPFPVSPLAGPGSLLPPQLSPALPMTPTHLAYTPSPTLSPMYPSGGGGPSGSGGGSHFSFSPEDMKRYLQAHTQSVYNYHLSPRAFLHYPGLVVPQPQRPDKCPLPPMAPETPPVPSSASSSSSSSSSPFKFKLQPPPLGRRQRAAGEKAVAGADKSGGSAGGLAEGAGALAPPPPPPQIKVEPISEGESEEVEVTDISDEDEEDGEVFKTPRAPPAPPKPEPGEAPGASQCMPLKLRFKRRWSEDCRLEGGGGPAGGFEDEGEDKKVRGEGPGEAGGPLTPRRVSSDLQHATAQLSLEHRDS
To be noted: protein: recombinant; tags: N-terminal GST; dsDNA, one strand shown. The essentials: as §1

The target of experiment [12] is T7, ETV3L (Homo sapiens, UniProt Q6ZN32 1-361).
T7 sequence: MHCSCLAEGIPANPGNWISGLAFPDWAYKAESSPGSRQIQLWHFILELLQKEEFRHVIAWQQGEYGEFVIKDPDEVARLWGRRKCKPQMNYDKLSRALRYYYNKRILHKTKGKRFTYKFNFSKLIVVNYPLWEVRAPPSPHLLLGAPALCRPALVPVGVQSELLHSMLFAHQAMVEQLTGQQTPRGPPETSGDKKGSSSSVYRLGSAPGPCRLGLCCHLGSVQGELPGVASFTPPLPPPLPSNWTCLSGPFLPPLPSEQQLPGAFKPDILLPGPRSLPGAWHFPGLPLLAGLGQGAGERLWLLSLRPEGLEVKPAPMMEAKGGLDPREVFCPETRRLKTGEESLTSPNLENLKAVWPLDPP
To be noted: protein: recombinant; tags: N-terminal GST; dsDNA, one strand shown. The essentials:
as §1

In experiment [13] the target is T8, ETS2 (Homo sapiens, UniProt P15036 1-469).
T8 sequence: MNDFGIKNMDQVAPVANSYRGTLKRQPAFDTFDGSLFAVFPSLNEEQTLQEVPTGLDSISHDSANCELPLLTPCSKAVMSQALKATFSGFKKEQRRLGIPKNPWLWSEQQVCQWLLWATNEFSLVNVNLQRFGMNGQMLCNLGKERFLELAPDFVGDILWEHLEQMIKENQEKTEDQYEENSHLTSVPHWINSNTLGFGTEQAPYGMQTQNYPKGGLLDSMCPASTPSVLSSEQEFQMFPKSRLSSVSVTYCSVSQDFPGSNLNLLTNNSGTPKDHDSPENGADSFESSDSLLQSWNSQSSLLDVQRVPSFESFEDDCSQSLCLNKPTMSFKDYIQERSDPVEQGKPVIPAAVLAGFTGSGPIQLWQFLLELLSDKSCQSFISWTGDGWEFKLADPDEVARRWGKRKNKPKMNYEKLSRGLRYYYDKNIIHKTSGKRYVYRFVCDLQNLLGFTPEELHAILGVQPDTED
To be noted: protein: recombinant; tags: N-terminal GST; dsDNA, one strand shown. Summed up: as §1

In experiment [14] the target is T9, SPDEF (Homo sapiens, UniProt O95238 1-335).
T9 sequence: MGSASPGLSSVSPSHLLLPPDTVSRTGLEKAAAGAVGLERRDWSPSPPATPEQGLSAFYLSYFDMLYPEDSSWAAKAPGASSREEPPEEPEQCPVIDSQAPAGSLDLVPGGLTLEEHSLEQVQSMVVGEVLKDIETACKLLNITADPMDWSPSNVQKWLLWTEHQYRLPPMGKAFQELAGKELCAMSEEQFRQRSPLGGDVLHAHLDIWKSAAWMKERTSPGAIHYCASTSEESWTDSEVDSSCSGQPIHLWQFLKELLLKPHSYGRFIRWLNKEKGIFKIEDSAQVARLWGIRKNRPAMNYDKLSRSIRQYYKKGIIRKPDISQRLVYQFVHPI
To be noted: protein: recombinant; tags: N-terminal GST; dsDNA, one strand shown. Summed up: as §1

Experiment [15] addresses T10, ETV7 (Homo sapiens, UniProt Q9Y603 1-341).
T10 sequence: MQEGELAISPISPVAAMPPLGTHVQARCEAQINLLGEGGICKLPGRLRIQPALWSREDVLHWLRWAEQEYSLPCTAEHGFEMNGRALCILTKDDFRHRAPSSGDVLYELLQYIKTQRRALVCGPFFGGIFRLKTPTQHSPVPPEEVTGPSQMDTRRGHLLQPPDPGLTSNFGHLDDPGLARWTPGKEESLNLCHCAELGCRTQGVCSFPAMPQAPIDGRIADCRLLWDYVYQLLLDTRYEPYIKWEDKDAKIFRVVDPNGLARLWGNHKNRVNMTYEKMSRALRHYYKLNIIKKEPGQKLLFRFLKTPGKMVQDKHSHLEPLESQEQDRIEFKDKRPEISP
To be noted: protein: recombinant; tags: N-terminal GST; dsDNA, one strand shown. The essentials:
as §1

In experiment [16] the target is T11, ELF5 (Homo sapiens, UniProt Q9UKW6-2 1-255).
T11 sequence: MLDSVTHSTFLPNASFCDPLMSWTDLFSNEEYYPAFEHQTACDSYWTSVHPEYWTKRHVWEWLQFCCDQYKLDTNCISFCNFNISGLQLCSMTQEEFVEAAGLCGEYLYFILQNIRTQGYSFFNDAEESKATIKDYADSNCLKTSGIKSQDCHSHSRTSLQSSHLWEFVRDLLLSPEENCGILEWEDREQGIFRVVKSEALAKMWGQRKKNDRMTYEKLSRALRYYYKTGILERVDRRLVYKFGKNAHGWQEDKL
To be noted: protein: recombinant; tags: N-terminal GST; dsDNA, one strand shown. The essentials: as §1

Experiment [17] has as its target T12, ETV3 (Homo sapiens, UniProt P41162-2 1-143).
T12 sequence: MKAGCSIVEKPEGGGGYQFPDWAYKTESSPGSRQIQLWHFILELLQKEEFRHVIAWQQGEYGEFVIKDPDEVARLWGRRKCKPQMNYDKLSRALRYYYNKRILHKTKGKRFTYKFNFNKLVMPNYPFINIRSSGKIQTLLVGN
To be noted: protein: recombinant; tags: N-terminal GST; dsDNA, one strand shown. The essentials: as §1

The target in experiment [18] is ETV6 (Homo sapiens, UniProt P41212 1-452). To be noted: protein: recombinant; tags: N-terminal GST; dsDNA, one strand shown. The essentials:
as §1

CRX, sequence (O43186 whole entry): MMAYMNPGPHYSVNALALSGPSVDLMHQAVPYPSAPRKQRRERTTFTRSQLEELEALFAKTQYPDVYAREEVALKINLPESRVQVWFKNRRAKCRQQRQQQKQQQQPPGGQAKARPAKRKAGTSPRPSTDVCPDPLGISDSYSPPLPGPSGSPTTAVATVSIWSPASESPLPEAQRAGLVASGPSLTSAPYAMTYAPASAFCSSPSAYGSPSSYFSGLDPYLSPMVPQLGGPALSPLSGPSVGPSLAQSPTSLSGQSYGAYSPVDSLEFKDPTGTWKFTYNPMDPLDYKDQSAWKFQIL
ELF4, sequence (Q99607 whole entry): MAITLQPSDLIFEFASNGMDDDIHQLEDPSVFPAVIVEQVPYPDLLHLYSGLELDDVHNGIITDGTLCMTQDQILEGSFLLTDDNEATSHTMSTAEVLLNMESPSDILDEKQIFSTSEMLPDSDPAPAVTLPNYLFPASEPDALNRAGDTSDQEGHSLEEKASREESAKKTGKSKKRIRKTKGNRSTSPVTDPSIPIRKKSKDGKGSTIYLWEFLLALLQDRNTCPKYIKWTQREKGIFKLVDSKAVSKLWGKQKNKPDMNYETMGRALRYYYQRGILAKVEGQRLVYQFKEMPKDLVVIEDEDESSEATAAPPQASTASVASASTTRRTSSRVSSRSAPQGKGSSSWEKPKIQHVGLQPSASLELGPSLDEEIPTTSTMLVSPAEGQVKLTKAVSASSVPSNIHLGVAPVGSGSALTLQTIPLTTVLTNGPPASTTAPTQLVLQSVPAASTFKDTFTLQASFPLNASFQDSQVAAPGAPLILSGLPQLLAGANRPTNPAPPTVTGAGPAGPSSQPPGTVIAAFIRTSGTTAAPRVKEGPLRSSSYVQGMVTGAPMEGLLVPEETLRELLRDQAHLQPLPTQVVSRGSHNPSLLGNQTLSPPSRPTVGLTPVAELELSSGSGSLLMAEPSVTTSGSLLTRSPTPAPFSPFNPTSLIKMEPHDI
ETV5, sequence (P41161 whole entry): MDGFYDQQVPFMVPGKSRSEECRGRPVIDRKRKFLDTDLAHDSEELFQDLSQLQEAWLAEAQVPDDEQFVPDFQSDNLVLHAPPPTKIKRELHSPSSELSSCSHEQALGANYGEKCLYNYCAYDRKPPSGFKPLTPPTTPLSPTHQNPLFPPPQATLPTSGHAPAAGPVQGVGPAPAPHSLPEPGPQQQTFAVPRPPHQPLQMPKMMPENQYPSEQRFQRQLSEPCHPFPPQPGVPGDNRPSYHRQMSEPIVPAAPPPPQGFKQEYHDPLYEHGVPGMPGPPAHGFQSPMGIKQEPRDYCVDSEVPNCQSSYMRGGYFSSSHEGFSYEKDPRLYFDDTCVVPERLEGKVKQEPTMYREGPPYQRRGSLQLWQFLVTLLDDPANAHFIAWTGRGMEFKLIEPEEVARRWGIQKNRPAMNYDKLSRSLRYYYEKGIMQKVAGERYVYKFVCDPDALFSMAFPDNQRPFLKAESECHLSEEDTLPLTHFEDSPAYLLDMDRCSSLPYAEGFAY
HSF1, sequence (Q00613 whole entry): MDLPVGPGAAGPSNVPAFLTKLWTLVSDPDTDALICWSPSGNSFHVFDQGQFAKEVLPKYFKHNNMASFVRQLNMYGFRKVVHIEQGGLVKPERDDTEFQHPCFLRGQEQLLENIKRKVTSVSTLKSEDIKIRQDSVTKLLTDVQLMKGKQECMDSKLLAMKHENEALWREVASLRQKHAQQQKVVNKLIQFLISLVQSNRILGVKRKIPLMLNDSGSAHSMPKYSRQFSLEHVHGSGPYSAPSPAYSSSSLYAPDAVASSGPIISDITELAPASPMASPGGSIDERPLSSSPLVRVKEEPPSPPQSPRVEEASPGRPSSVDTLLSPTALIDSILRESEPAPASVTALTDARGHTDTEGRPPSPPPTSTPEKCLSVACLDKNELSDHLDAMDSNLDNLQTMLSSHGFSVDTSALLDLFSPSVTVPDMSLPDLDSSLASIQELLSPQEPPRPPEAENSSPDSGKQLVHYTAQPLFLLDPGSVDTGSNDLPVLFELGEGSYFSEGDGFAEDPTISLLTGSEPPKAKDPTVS
ETV6, sequence (P41212 whole entry): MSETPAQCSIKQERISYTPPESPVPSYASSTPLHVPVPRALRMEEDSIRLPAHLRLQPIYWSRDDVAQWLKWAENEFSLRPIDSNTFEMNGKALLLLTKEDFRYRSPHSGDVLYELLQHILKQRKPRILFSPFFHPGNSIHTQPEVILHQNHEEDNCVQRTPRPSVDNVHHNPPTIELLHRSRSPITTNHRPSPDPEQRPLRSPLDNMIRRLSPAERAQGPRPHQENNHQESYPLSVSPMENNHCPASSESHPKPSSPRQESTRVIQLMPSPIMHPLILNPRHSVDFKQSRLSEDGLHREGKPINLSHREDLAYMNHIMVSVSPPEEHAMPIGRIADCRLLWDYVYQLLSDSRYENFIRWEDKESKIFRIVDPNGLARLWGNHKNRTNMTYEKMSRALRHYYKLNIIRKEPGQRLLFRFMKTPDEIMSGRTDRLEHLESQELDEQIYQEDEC
ETV1, sequence (P50549 whole entry): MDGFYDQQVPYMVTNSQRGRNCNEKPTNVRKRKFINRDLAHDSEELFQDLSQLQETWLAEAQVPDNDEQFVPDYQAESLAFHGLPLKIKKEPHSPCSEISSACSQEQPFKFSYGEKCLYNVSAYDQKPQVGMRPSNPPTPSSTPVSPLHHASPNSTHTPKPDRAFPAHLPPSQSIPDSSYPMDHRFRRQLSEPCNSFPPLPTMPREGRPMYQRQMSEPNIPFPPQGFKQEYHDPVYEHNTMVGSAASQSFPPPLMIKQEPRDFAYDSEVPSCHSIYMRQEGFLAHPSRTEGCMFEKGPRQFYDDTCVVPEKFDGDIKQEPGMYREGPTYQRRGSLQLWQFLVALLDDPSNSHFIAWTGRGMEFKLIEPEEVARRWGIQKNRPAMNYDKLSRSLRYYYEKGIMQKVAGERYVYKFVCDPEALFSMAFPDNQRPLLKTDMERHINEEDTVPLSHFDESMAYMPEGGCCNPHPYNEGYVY

With TTCCTG, the binding signal is 2.13 fold enrichment (6-mer frequency, TF over GST control) in experiment [1]; 2.57 fold enrichment (6-mer frequency, TF over GST control) in [2]; 1.63 fold enrichment (6-mer frequency, TF over GST control) in [3]; 2.31 fold enrichment (6-mer frequency, TF over GST control) in experiment [4]; 2.05 fold enrichment (6-mer frequency, TF over GST control) in [5]; 1.78 fold enrichment (6-mer frequency, TF over GST control) in experiment [6]. The binding signal was 2.46 fold enrichment (6-mer frequency, TF over GST control) in experiment [7]; 2.23 fold enrichment (6-mer frequency, TF over GST control) in [8]; 1.12 fold enrichment (6-mer frequency, TF over GST control) in experiment [9]; 2.22 fold enrichment (6-mer frequency, TF over GST control) in [10]; 1.87 fold enrichment (6-mer frequency, TF over GST control) in experiment [11]; 2.35 fold enrichment (6-mer frequency, TF over GST control) in experiment [12]. Besides, the binding signal is 2.4 fold enrichment (6-mer frequency, TF over GST control) in experiment [13]; 2.25 fold enrichment (6-mer frequency, TF over GST control) in experiment [14]; 2.03 fold enrichment (6-mer frequency, TF over GST control) in [15]; 3.79 fold enrichment (6-mer frequency, TF over GST control) in experiment [16]; 2.66 fold enrichment (6-mer frequency, TF over GST control) in experiment [17]; 2.57 fold enrichment (6-mer frequency, TF over GST control) in [18].
